Assay outcomes as filed in PubChem.
Sampled rows, rich in hits. Any-hit rate of the full collection: about 19%.
TDP1 cell noCPT: qHTS for Inhibitors of human tyrosyl-DNA phosphodiesterase 1 (TDP1): qHTS in cells in absence of CPT | AID 686978, 2013 | DT40 Tdp1-/- hTDP1 cells, no CPT, ATP luminescence, 48 h | 420,000 compounds, 15% hits | Potency, µM (highest dose often 46.2 µM), for inactives: at the highest dose activity change, negative = growth inhibition, usual class: inhibitors; also: potency is read from the fitted curve at half-maximal effect; nearly all actives have a fitted effect of over 55% in size
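A cellular qHTS used chicken DT40 cells lacking endogenous Tdp1 but carrying stably transfected human TDP1. Compounds were applied without camptothecin, and cell growth kinetics were judged by ATP-dependent luminescence after ≥48 hr.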
HT1080 IDH1KD tx: toxicity to HT-1080 IDH1 knockdown cells (counter line); AID 686971; 360,000 compounds, 2% hits; HT-1080 IDH1 knockdown viability, ATP luminescence, 48 h; Potency, µM (series often up to 46.1 µM), inactives show at the highest dose activity, negative = toxicity, most hits filed as cytotoxic;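 also: potency is read from the fitted curve at half-maximal effect; 0% = DMSO wells and -100% = cell-free medium wells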
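Knockdown cells (IDH1KD HT-1080) received compounds 2 h after plating at 750 cells/well and were kept 48 h at 37 °C in 5% FBS RPMI. A CellTiter-Glo luminescence read gave % activity for curve fitting.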
ELG1 DNA repair: ELG1-dependent DNA repair inhibition; HEK293T ELG1-luciferase reporter, luminescence, 16 h; DNA damage induced by 5-fluorouridine; Potency, µM (titrated, usually from 46.1 µM), for the others: at the highest dose activity change, negative = inhibition, actives largely listed as inhibitors; 330,000 compounds, 2.3% hits; AID 504467; also: potency is read from the fitted curve at half-maximal effect; nearly all actives have a fitted effect of over 55% in size
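Overnight (16 hr) co-exposure of 2,000 cells/well to 5-fluorouridine and compound at 37 °C preceded detection. Luciferase was quantified via ONE-Glo luminescence; loss of signal denotes inhibition.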
TDP1 cell CPT: growth inhibition of DT40 Tdp1-/-;hTDP1 cells with camptothecin (screen for TDP1 inhibitors) | chicken DT40 Tdp1-/-;hTDP1 cells + 20 nM CPT, ATP luminescence, 48 h | Potency, µM (top dose mostly 46.2 µM), for inactives: top-dose activity change, negative = growth inhibition, most hits filed as inhibitors | 420,000 compounds, 12% hits; also: potency is read from the fitted curve at half-maximal effect; nearly all actives have a fitted effect of over 55% in size
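Chicken DT40 Tdp1-/- cells stably complemented with human TDP1 were seeded at 400 cells/well in medium containing 20 nM camptothecin, exposed to pin-transferred compounds, and grown at 37 °C for at least 48 hr. Viability was read as ATP luminescence.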
IL1B secr inh: inhibitors of inflammasome signaling (IL-1 beta secretion); activity change, % at 57.5 µM; THP-1 LPS/ATP IL-1B secretion, AlphaLISA, 16 h; stronger effect = lower value; 360,000 compounds, 4.7% hits; AID 743279; in the data active = activity change below about -50%; inconclusive = mostly about -30% to -49%
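THP-1 cells pretreated 1 hr with compounds (up to 57.5 uM final), then stimulated with LPS (250 ng/mL final) plus ATP (1.25 mM final); secreted IL-1B measured by AlphaLISA after 16 hr, decreased signal indicating inhibition.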
HT1080NT lethal: kills 2HG-producing HT-1080-NT fibrosarcoma cells. HT-1080-NT fibrosarcoma viability, CellTiter-Glo ATP luminescence, 48 h. Potency, µM (highest dose often 46.1 µM), without a hit: at the top dose activity, negative = less viability, hits mostly cytotoxic. 360,000 compounds, 1.6% hits;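 also: NT is the 2HG producing partner of a matched IDH1 knockdown line; potency is read from the fitted curve at half-maximal effect; 0% = DMSO-treated cells and -100% = media-only wells without cells; nearly all actives have a fitted effect of over 55% in size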
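Fibrosarcoma NT cells, 750 per well in 5% FBS RPMI, were exposed to compound for 48 hours. Viability: CellTiter-Glo luminescence.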
Starred values were filed as active, the others as inactive; i = inactive; ? = inconclusive; / = not tested or not shown. Unless noted, calls follow the shape of the dose curve; as a rule, active = well fitted curve in the direction sought with a large enough effect; inconclusive = small, poorly fitted or top-dose-only effect, or another doubt; inactive = no such curve, though single readings can be large; an effect the other way counts as inactive or inconclusive. Unless noted, % is scaled to controls: 0 for no effect and ±100 for the full control effect.

SMILES | TDP1 cell noCPT | HT1080 IDH1KD tx | ELG1 DNA repair | TDP1 cell CPT | IL1B secr inh | HT1080NT lethal
Cc1ccc(C)c(NC(=O)c2cnn(-c3ccccc3)c2C)c1 | ? | -4% | ? | ? | -58* | -5%
COc1cccc(CCC(=O)N(C)C2CCCN(Cc3ccccc3F)C2)c1 (stereo unspecified) | ? | -3% | -7% | -17% | 11 | 3%
COc1ccc(NC(=O)c2cc(-c3cc(Cl)ccc3OC)n[nH]2)c(C)c1 | 18µM* | ? | / | ? | ? | ?
O=C(NCc1cccc(OC(F)(F)F)c1)C1CCC(=O)N(Cc2cccc(F)c2)C1 (stereo unspecified) | 8% | -6% | 17% | -15% | -1 | -13%
NS(=O)(=O)c1ccccc1 | -7% | 12% | 17% | -20% | 24 | -3%
CC(=O)Nc1ccc(S(=O)(=O)N(C)CC(=O)OCC(=O)c2ccc[nH]2)cc1 | -7% | 0% | 7% | 14% | 3 | 4%
CC1(C)CC(N2CCCC2)=CC(=[N+]2CCCCC2)C1 | 0.26µM* | ? | 1.2µM* | 0.41µM* | -5 | ?
CC1CCN(CC(=O)Nc2ccccc2-c2ccccc2)CC1 | ? | 4% | -3% | 18µM* | 2 | 10%
Cn1cc(/C=N/NC(N)=S)c2ccccc21 | 3.3µM* | 19% | -11% | 13µM* | -10 | 0%
CCn1c2ccccc2c2cc(NC(=O)C3CCN(S(=O)(=O)c4cccs4)CC3)ccc21 | 21µM* | -2% | -1% | 16µM* | -9 | 0%
NS(=O)(=O)c1ccc(NC(=O)COC(=O)Cc2c[nH]c3ccccc23)cc1 | -15% | ? | 0% | -1% | 15 | ?
COc1ccc(-c2csc(C(C)(O)c3cccc(F)c3)n2)cc1 (stereo unspecified) | 13µM* | ? | / | 18µM* | -5 | -30%
COc1cc(NC(=O)CSc2c3c(nc4ccccc24)CCC3)cc(OC)c1OC | ? | -9% | ? | ? | -60* | -12%
COc1ccc(NC(C)=O)cc1S(=O)(=O)Nc1ccccc1C(=O)NCCc1ccccc1 | 1% | -2% | ? | -9% | 10 | 21%
O=C(Cc1cccc(NC(=O)C2CCN(C(=O)CCc3ccccc3)CC2)c1)Nc1cccc(C(=O)N2CCOCC2)c1 | 15µM* | -1% | / | 15µM* | 0 | 0%
O=C(CN1C(=O)NC2(CCCCCCC2)C1=O)Nc1cccc(Br)c1 | 21µM* | -19% | 3% | 16µM* | -5 | -11%
CCCCCOc1ccc(/C(C)=N/NC2=NCCN2)cc1 | ? | -12% | -13% | ? | -66* | 0%
COc1c(O)cc2oc(-c3ccc(O)cc3)cc(=O)c2c1O | ? | -8% | ? | 29µM* | 8 | -7%
CC(=O)Nc1cc(-c2ccc(C(=O)N3CCOCC3)cc2)cn2c(-c3ccc(S(C)(=O)=O)cc3)cnc12 | 13µM* | 5% | / | 16µM* | -28 | -8%
COCC(=O)NC1CCN(CC(=O)Nc2ccccc2[N+](=O)[O-])CC1 | -7% | 1% | 1% | -2% | 22 | -2%
CC1CC(C)CN(c2nc(N(C)c3ccccc3)nc(N)c2[N+](=O)[O-])C1 (stereo unspecified) | 13µM* | -25% | ? | ? | 50 | -20%
Fc1cc(F)c2ncc3c(-c4ccccc4)nn(-c4cccc(Cl)c4)c3c2c1 | -2% | / | / | -9% | / | /
CCc1nn(CC(=O)NC(C)c2ccccc2)c(=O)c2cc3sccc3n12 (stereo unspecified) | -19% | / | / | -8% | / | /
OC(COc1ccccc1)CN1CCOCC1 (stereo unspecified) | -3% | 15% | 14% | 0% | 14 | 6%
CC(C)(C)c1ccc(C(=O)NCc2nnc(SCC(=O)N3CCCC3)o2)cc1 | ? | -8% | / | -18% | 25 | -5%
SMILES | TDP1 cell noCPT | HT1080 IDH1KD tx | ELG1 DNA repair | TDP1 cell CPT | IL1B secr inh | HT1080NT lethal
Cc1ccc2ncc3c(-c4ccc(F)cc4)nn(-c4cccc(F)c4)c3c2c1 | -2% | / | / | 0% | / | /
N#C/C(=C/c1ccc(Oc2ccc([N+](=O)[O-])cn2)cc1)C(=O)N1CCOCC1 | -27% | -9% | ? | ? | -29 | -1%
CCCn1c(N)c(C(=O)COC(=O)COc2ccc(Cl)c(C)c2)c(=O)n(C)c1=O | -19% | 13% | 13% | -10% | 8 | 18%
Cc1ccc(Cc2nc3ccccc3nc2SCC(=O)N2CCCCC2)cc1 | 21µM* | / | / | ? | / | /
COc1cccc(N2CCN(C(=O)Cn3ncc4c(=O)oc5ccccc5c43)CC2)c1 | 18µM* | / | / | 16µM* | / | /
Cc1sc2nc(C3CC3)nc(SCC(=O)NCc3ccco3)c2c1C | ? | -10% | ? | ? | 12 | ?
CCOc1cc(NC(=O)c2ccccn2)c(OCC)cc1NC(=O)CC(C)C | 8.2µM* | 24% | ? | 13µM* | -5 | 21%
CCNc1ncc2nc(-c3ccccc3)c(=O)n(C3CC3)c2n1 | -6% | / | / | 7% | / | /
C[C@H](CO)N1C[C@H](C)[C@H](CN(C)S(=O)(=O)c2cccc(F)c2)OCc2ccccc2-c2c(n(C)c3ccccc23)C1=O | 16µM* | ? | / | 10µM* | -24 | ?
COc1ccccc1CNC(=O)c1ccc2c(c1)nnn2C1CCCC1 | 16µM* | / | / | 18µM* | / | /
O=C(COC(=O)CCNS(=O)(=O)c1cccs1)Nc1ccccc1 | -5% | 7% | 26% | -20% | 33 | -25%
Cc1ccccc1CNC(=O)C(C)Sc1ccccc1 (stereo unspecified) | -20% | 0% | / | -9% | -3 | -9%
CCOc1ccc(CNc2cc(C)nc3nc(-c4cccc(C)c4)nn23)cc1OC | 18µM* | / | / | ? | / | /
COc1ccc(CNC(=O)c2ccccc2NC(=O)C2=C(C)OCCS2)cc1 | ? | -3% | / | ? | -15 | 0%
COc1cccc(NS(=O)(=O)c2ccc3[nH]cc(C(=O)N(C)C4CCCCC4)c(=O)c3c2)c1 | ? | / | / | -24% | / | /
Cc1c(CN2CCC(CO)(Cc3cccc(C(F)(F)F)c3)CC2)c2ccccc2n1C | 16µM* | ? | -5% | 23µM* | -94* | -13%
